These compounds were tested against Torsin-1A-interacting protein 1 (Homo sapiens) (UniProt Q5JTV8) (assay: LAP1 binders from COS7 cell lysate, primary screen, small-molecule microarray, 635/667 nm fluorescence (AID 1116)). Settings: COS7-hLAP1 lysate binding, 635 nm fluorescence, higher = more signal.
Sequence of Torsin-1A-interacting protein 1 (Homo sapiens) (Q5JTV8 whole entry, looked up): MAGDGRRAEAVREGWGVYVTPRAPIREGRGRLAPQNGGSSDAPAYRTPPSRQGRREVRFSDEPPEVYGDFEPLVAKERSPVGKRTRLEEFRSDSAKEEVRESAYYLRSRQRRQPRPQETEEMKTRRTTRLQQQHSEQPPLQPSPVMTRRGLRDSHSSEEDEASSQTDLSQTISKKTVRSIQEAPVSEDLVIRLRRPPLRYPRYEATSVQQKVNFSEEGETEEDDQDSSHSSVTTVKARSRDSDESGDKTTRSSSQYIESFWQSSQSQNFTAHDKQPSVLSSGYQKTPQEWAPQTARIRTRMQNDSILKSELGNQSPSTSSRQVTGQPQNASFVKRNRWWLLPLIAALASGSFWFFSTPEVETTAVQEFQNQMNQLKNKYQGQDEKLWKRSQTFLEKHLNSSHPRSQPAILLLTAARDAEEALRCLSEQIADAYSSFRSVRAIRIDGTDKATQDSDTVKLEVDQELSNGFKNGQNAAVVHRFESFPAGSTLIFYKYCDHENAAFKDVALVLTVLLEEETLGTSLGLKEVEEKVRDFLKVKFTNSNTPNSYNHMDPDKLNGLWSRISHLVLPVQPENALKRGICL

Row | Compound | composite z-score
1 | CO[C@@H]1COC(=O)CC=C[C@@H](C)[C@@H]2C=C[C@@H](O)[C@@H](COC(=O)CC=C[C@H]1C)O2 | -0.208
2 | CO[C@@H]1COC(=O)[C@H](C)NC(=O)[C@@H](C)COC(=O)CCC[C@H]1C | 0.268
3 | COC(=O)[C@@]1(Cc2ccc(OC)cc2)[C@H]2c3cc(C(=O)N4CCCC4)n(Cc4cc(F)c(F)c(F)c4)c3C[C@H]2CN1C(=O)c1ccccc1 | 1.52
4 | CC(C)=NOCc1cccc(-c2cc(-c3ccccc3)no2)c1 | 0.237
5 | CC(C)=NOCc1ccc(-c2cc(-c3ccccc3)no2)cc1 | 0.0444
6 | Cn1cccc1C(O)C1C=CC2C(=O)NC(=O)C2N1Nc1ccccn1 (stereo unspecified) | -0.0327

These compounds were tested against Alpha-bungarotoxin (Bungarus multicinctus) (UniProt P60615) (assay: alpha-bungarotoxin binders on microarray, profiling panel, artefact control for SMM control protein annotation, biochemical, small-molecule microarray, Alexa647 label, 635/667 nm fluorescence (AID 1117)). Settings: alpha-BTX-A647 binding fluorescence, higher = more signal.
Sequence of Alpha-bungarotoxin (Bungarus multicinctus) (P60615 whole entry, looked up): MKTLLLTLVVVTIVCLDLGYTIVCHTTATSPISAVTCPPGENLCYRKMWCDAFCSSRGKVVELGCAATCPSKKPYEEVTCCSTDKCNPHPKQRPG

Row | Compound | composite z-score
7 | CCN1C(=O)[C@H]2[C@H]3[C@H](O)[C@H](O)CC(=NOC[C@@H](C)[C@H](OCc4ccccc4)C(C)C)[C@@H]3CC[C@H]2C1=O | 0.234
8 | CCOC(=O)NN=C1C[C@@H](O)[C@@H](O)[C@@H]2[C@@H]3C(=O)N(C4CCCCC4)C(=O)[C@@H]3CC[C@@H]12 | 0.601
9 | CCc1cc2c(nc1CC)CCN(CCC(C)=NOC[C@@H](O)[C@H]1O[C@@H]3OC(C)(C)O[C@@H]3[C@H]1O)C2 | 0.677
10 | CC(C)NC(=O)[C@@H]1c2ccccc2C(=O)N(CC23CC4CC(CC(C4)C2)C3)[C@H]1c1ccc(CO)cc1 | 0.812
11 | CN1C(=O)C2C=CC(C(O)C(c3ccccc3)c3ccccc3)N(NC(=O)OC(C)(C)C)C2C1=O (stereo unspecified) | 2.04
12 | CC(C)(C)OC(=O)CC[C@]1(C(N)=O)COC(c2ccc(OCCCO)cc2)=N1 | 1.64
13 | C/C=C\[C@@H](NCc1ccccc1Br)[C@@H](O)Cc1ccccc1 | -0.791
14 | CCOC(=O)C1=CC[C@H]2C(=O)N(CC)C(=O)[C@@H]12 | 0.431
15 | COC(=O)C1(C)C=C2C(=C(c3ccccc3)C(=O)C2C)CN1 (stereo unspecified) | -0.422
16 | CO[C@@H]1COC(=O)CC=C[C@@H](C)[C@@H]2C=C[C@H](O)[C@@H](COC(=O)CCC[C@H]1C)O2 | -0.394
17 | CCOC(=O)[C@H](Cc1ccccc1)NC(=O)CCC1CC(OC(=O)NCc2ccc3c(c2)OCO3)CC2(CCCC(COC(=O)NCC(c3ccccc3)c3ccccc3)O2)O1 (stereo partly specified) | 0.363
18 | CN1C(=O)C2C(C1=O)C1C=C(CCCO)C2C(c2ccc(CN3CCCC3)cc2)N1C (stereo unspecified) | 0.0035
19 | [N-]=[N+]=NCc1ccccc1[C@@H]1OC(c2ccc(OCCCO)cc2)=N[C@]1(Cc1ccccc1)C(=O)N1CCOCC1 | 1.62
20 | CO[C@@H]1COC(=O)CCC[C@@H](C)[C@H](OC)COC(=O)CCC[C@H]1C | -0.12
21 | C=COC[C@H]1CN2[C@@H](CC[C@@H](C)[C@@H]2c2ccc(Br)cc2)C(=O)O1 | 0.166
22 | CC(C)=CCCC(C)=CCON=C1[C@H]2CCn3c(=O)n(Cc4cc5c(cc4Cl)OCO5)c(=O)n3[C@H]2[C@H](O)[C@@H]2O[C@H]12 | -0.112
23 | C=CCOC(=O)[C@H]1[C@@H]2C(=O)O[C@@H](c3ccccc3)[C@@H](c3ccccc3)N2[C@@H](c2ccc(OCCOC(=O)[C@H]3C[C@H]4C(=O)N5CCC[C@H]5C(=O)N4[C@H]3c3cccc(OCCO)c3)cc2)[C@]12C(=O)Nc1ccc(I)cc12 | 1.69
24 | COc1ccc(-c2ccc3c(n2)CCCN3CC(O)CN2CCCc3nc(C)c(C)cc32)cc1 (stereo unspecified) | 2.05
25 | COC(=O)[C@@]1(Cc2ccccc2)[C@H]2c3cc(C(=O)N4CCCC4)n(Cc4ccccn4)c3C[C@H]2CN1C(=O)c1ccccc1 | 0.914
26 | CC(C)NC(=O)[C@@]1(C)c2ccccc2C(=O)N(Cc2cc(F)cc(C(F)(F)F)c2)[C@H]1c1ccc(CO)cc1 | 1.16
27 | CO[C@H]1COC(=O)[C@H](C)COC(=O)CC=C[C@@H](C)[C@H](OC)COC(=O)CC=C[C@@H]1C | -0.289
28 | CC(=O)OC[C@H]1O[C@H](CCON=C(C)CCC(=O)OC[C@H]2O[C@H](C#Cc3ccccc3)C=C[C@@H]2Oc2ccc(C)cc2)C=C[C@@H]1OC(C)=O | 1.24
29 | CN(C)C(=O)[C@@]1(Cc2ccccc2)N=C(c2ccc(OCCCO)cc2)O[C@H]1c1ccccc1CN=[N+]=[N-] | 2.62
30 | C=CCC(OC(C)=O)[C@@H]1[C@@H](N(Cc2cc3ccccc3o2)C(=O)Cc2ccc(F)cc2)c2cc(OCCCO)ccc2N1C(=O)Cc1ccc(OC)cc1 (stereo partly specified) | 0.286
31 | COc1ccc(O[C@H]2C=C[C@@H](c3ccccc3)O[C@@H]2COC(=O)CCC(C)=NO[C@H](C)c2cn([C@@H]3COC[C@H]3O)nn2)cc1 | 1.19

Reference: PubChem BioAssay
